This is one part of a sample in which hits are shown more often than they occur.
CD40 NFkB inh: CD40 pathway inhibition in BL2 cells. actives 0.94% (n = 83,000). AID 1053188. BL2 NF-kB luciferase reporter, CD40L-induced, 4 h. inhibition, % at 10 µM;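 active means mean inhibition of at least 50% with a set share of replicates also reaching that level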;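 further: 0% = neutral control wells and 100% = IKK inhibitor VII at 50 µM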
Active calls of the source: *; [ ] = dose if it differs, or a comment.

SMILES	CD40 NFkB inh
C[C@]12CCC3C(CC=C4C[C@@H](O)CC[C@@]43C)C1CCC2[C@]1(C)CCC(=O)O1 (stereo partly specified)	-6.8
CC(OC(=O)c1cc(Br)ccc1O)C(=O)Nc1ccc(S(=O)(=O)N2CCCC2)cc1 (stereo unspecified)	65.2*
CCOc1ccc(S(=O)(=O)N2CCCC(C(=O)NCc3ccccn3)C2)cc1Cl (stereo unspecified)	-0.9
N#C[C@@H]1[C@H](c2ccc(-c3cccc(F)c3)cc2)[C@H](CO)N1C(=O)NC1CCCCC1	11.9
O=C(CCN1CCC(c2ccccc2)C1)c1cccs1 (stereo unspecified)	34.6
S=C(CSc1ccccc1)Nc1cccc2ccccc12	-24.1
O=C(Nc1ccc(F)cc1)N1CC(=O)N2[C@H](CO)[C@H](c3ccc(C4=CCCC4)cc3)[C@H]2C1	4.0[25 µM]
Cn1c(=O)c2[nH]c(SCCN3CCCCC3)nc2n(C)c1=S	6.9
Cc1ccccc1-c1ccc(C2[C@@H]3CN(C(=O)C4CCC4)C[C@H]2N3)cc1 (stereo partly specified)	5.0
CN(C)C(=O)[C@@H]1[C@@H](CO)[C@@H]2Cn3c(ccc(C4=CCCC4)c3=O)[C@@H]2N1C(=O)Cc1cccnc1	-2.7[25 µM]
O=C(c1cnccn1)N1CC(=O)N2[C@H](CO)[C@@H](c3ccc(/C=C/c4ccccc4)cc3)[C@@H]2C1	-20.6[25 µM]
Cc1ccc(-c2cnc3c(c2)C(=O)N([C@H](C)CO)C[C@H](C)[C@H](CN(C)C(=O)CN(C)C)O3)cc1	-6.4[25 µM]
CN1CCN(C(=O)C[C@@H]2C[C@@H]3c4cc(NC(=O)C5CCC5)ccc4O[C@@H]3[C@@H](CO)O2)CC1	2.4[25 µM]
O=C(C1CC1)N1[C@H](CO)[C@H]2c3ccccc3NC[C@H]21	11.1
CCCNC(=O)N1[C@@H](C#N)[C@@H](c2ccc(-c3cccnc3)cc2)[C@@H]1CO	5.8[25 µM]
c1ccc(-c2noc(-c3ccno3)n2)nc1	-24.7
C[C@@H]1CCCCO[C@H](CN(C)Cc2ccc(Cl)c(Cl)c2)[C@@H](C)CN([C@H](C)CO)C(=O)c2cc(NS(=O)(=O)c3cccs3)ccc2O1	31.4[25 µM]
C[C@H]1CN([C@@H](C)CO)C(=O)CCCn2cc(nn2)CO[C@H]1CN(C)Cc1ccccc1C(F)(F)F	14.2[25 µM]
Cc1cc(C(=O)COC(=O)c2ccc(O)cc2)c(C)n1CC1CCCO1 (stereo unspecified)	24.3
O=C(CCN1CCCCC1)N[C@H]1CC[C@@H](CC(=O)N2CCC(Cc3ccccc3)CC2)O[C@H]1CO	-3.6[25 µM]
COc1ccc(-c2cc(-c3ccccc3)c(C#N)c(S(C)=O)n2)cc1 (stereo unspecified)	75.9*
O=C(c1ccc(-c2ccc([N+](=O)[O-])cc2)o1)N1CCCC(C(F)(F)F)C1 (stereo unspecified)	60.8*
CC(=O)Nc1ccc2c(c1)CC(=O)N(C)C[C@H](C)[C@H](CN(C)C(C)=O)O2	1.1
COc1ccc(NC(=O)Nc2ccc3c(c2)C(=O)N([C@@H](C)CO)C[C@H](C)[C@@H](CN(C)S(=O)(=O)c2ccc(OC)cc2)O3)cc1	-6.0
CCNC1=C(Cl)C(=O)c2ccccc2C1=O	-24.8
SMILES	CD40 NFkB inh
C[C@@H]1CN([C@H](C)CO)C(=O)CCCn2cc(nn2)CO[C@H]1CN(C)Cc1cccc2c1OCCCO2	-19.5[25 µM]
CCN(CC)S(=O)(=O)c1cccc(C(=O)N/N=C2\CC(=O)CC(C)(C)C2)c1	7.9
COc1ccc(C#Cc2ccc3c(c2)[C@@H]2[C@@H](CCN2C(=O)C2CCCC2)[C@H](CO)N3)cc1	1.6
Cc1ccc(CNC(=O)CCS(=O)(=O)c2ccc(C)cc2)cc1	1.7
O=C(c1ccccc1F)N1CC[C@@H]2[C@H](CO)Nc3ccc(Br)cc3[C@@H]21	-49.1
C[C@H](CO)N1C[C@H](C)[C@H](CN(C)Cc2ccc(C(F)(F)F)cc2)Oc2ccc(NC(=O)CCN3CCOCC3)cc2C1=O	-0.9[25 µM]
Cc1c(C(=O)NCCc2ccccc2)oc2ccc(S(=O)(=O)N3CCOCC3)cc12	-15.5
Fc1ccc(-c2ccc(C3[C@@H]4CN(Cc5cccc(F)c5)C[C@H]3N4)cc2)cc1 (stereo partly specified)	-3.8[25 µM]
CN(C)C(=O)c1cccc(-c2ccc(C3[C@H]4CNC[C@@H]3N4C(=O)NC3CCCC3)cc2)c1 (stereo partly specified)	4.7
C[C@@H](NC(=O)[C@@H]1[C@@H](CO)[C@@H]2Cn3c(cccc3=O)[C@@H]2N1CC1CCCC1)c1ccccc1	0.5
CN(Cc1ccccc1)C(=O)COC(=O)c1cncc(Br)c1	-3.7
CC(C)(C)[S@](=O)N1Cc2cc(C(=O)O)nc(-c3cccc(-c4cccc(F)c4)c3)c2[C@@H]1CCO	4.8
COc1ccc(-c2ccc3n(c2=O)C[C@H]2[C@H](CO)[C@@H](C(=O)N(C)C)[C@@H]3N2C(=O)c2cnccn2)cc1	5.0[25 µM]
C[C@@H]1CN([C@H](C)CO)C(=O)c2c(c3ccccc3n2C)-c2ccccc2CO[C@@H]1CN(C)C(=O)[C@H](C)c1ccccc1	4.9
COc1cc2c(cc1OC)C1Cc3ccc(OC)c(OC)c3CN1CC2 (stereo unspecified)	-14.6[25 µM]
Fc1ccccc1/C=C1\CCCC2=C1Nc1nnnn1C2c1ccccc1F (stereo unspecified)	74.8*
Cc1cc(Nc2cccc([N+](=O)[O-])c2)n2c(nc3ccccc32)c1C#N	77.8*
O=C(NCc1ccccn1)C1CCCN(S(=O)(=O)c2ccccc2)C1 (stereo unspecified)	25.8*
CC(=O)Nc1cccc2c1O[C@@H](CN(C)C(=O)OC(C)(C)C)[C@@H](C)CN(C)C2=O	-8.9
O=C(COC(=O)c1ccccc1-c1ccccc1[N+](=O)[O-])c1ccccc1	-11.7
CC(=O)Nc1ccc(Br)c(Cl)c1	3.0
CO[C@@H]1CN(C)C(=O)c2ccc(NC(=O)Nc3cccc(Cl)c3)cc2OC[C@H](C)N(C(=O)Nc2c(C)noc2C)C[C@@H]1C	-2.6
N#C[C@H]1[C@@H](c2ccccc2-c2ccc(F)cc2)[C@@H](CO)N1c1ncc(-c2ccccc2)s1	4.6[25 µM]
CCCNC(=O)N1[C@H](C#N)[C@@H](c2ccc(-c3ccccc3F)cc2)[C@H]1CO	8.5[25 µM]
C[C@@H](NC(=O)C[C@H]1C[C@@H]2c3cc(NC(=O)NC4CCCC4)ccc3O[C@@H]2[C@H](CO)O1)c1ccccc1	15.9
SMILES	CD40 NFkB inh
O=C(C1CCOCC1)N1CC(=O)N2[C@H](CO)[C@@H](c3ccc(C#CCc4ccccc4)cc3)[C@@H]2C1	12.0[25 µM]
O=C1/C(=C/c2ccccc2)CN(C(=O)CCN2CCOCC2)C/C1=C\c1ccccc1	92.6*
Cc1cccnc1NC(=O)c1ccc2c(c1)OCCO2	-30.2
CCCNC(=O)N1[C@H](CO)[C@H](c2ccc(/C=C/c3ccccc3)cc2)[C@@H]1C#N	66.3*[25 µM]
CCN1C(=O)c2ccccc2Sc2ccc(C(=O)NCCCN3CCCCC3)cc21	6.7
Cc1ccc(S(=O)(=O)N2CCCC2CNC(=O)c2ccc3c(c2)OCO3)cc1 (stereo unspecified)	37.6*
CC1(C)C2CCC1(C)C(OCC[N+](C)(C)CC(=O)OC1CCCCC1)C2 (stereo unspecified)	57.3*
c1ccc(-c2nnc3n2N=C(c2ccc4c(c2)OCO4)CS3)nc1	6.4
CN(C)CC(=O)Nc1ccc2c(c1)[C@@H]1C[C@H](CC(=O)N3CCCCC3)O[C@@H](CO)[C@@H]1O2	-3.0[25 µM]
CCCN1[C@@H]2c3ccc(-c4ccc(F)cc4)c(=O)n3C[C@H]1[C@H](CO)[C@H]2C(=O)NCC1CC1	2.5[25 µM]

Compound activity deposited in PubChem by Broad Institute.
